Screens: PubChem BioAssay, The Scripps Research Institute Molecular Screening Center
Hits are enriched below; roughly 3.5% of the tested compounds scored in any of these assays.
TEAD-YAP block: TEAD-YAP interaction inhibition | 640,000 tested, 1.4% active | HEK-TIYL cells, TEAD-Gal4/YAP UAS-luciferase luminescence | inhibition, % at 9.12 µM | AID 1259422; in the data active = inhibition above about 32%
MITF primary: inhibitors of human MITF. inhibition, % at 2.6 µM. AlphaScreen MITF homodimerization, bead proximity signal. O75030. 650,000 tested, 0.91% active; in the data active = inhibition above about 50%
FBW7 act: human FBW7 E3 ligase activation, primary screen; Q969H0; AlphaScreen FBW7–phospho-cyclin E peptide binding, activator screen; normalized activity (activation), % at 26.1 µM; 650,000 tested, 0.13% active; AID 1259310; in the data active = normalized activity above about 1.9%;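 note: purified mutant Fbw7 with reduced substrate affinity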
GPR151 ag: activators of human GPR151; Q8TDV0; PathHunter beta-arrestin GPR151 cells, luminescence; activation, % at 11.2 µM; 650,000 tested, 1% active; AID 1508602; in the data active = activation above about 4.9%
GPR151 conf act: human GPR151 activation, confirmation screen | GPR151 PathHunter beta-arrestin cells, luminescence, 90 min; % of EA-reagent control over plate median | 6,700 tested, under 10 active | activation, % at 11.2 µM | shares compounds with GPR151 ag;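 active = mean percent activation across replicates above the confirmation screen cutoff of 4.91%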
GPR119 counter: activates human GPR119 in a GPR151 counter-screen | GPR119 PathHunter beta-arrestin cells, luminescence, 90 min; 0 = compound-well median, 100 = enzyme-acceptor control | shares compounds with GPR151 ag | activation, % at 11.2 µM | AID 1508611 | 6,700 tested, 0.3% active;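 active = mean percent activation in the counterscreen above 29.09%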;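 note: counterscreen on off-target GPR119 to flag nonselective hits from the GPR151 activator screen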
Target sequence (Q8TDV5 whole entry, looked up): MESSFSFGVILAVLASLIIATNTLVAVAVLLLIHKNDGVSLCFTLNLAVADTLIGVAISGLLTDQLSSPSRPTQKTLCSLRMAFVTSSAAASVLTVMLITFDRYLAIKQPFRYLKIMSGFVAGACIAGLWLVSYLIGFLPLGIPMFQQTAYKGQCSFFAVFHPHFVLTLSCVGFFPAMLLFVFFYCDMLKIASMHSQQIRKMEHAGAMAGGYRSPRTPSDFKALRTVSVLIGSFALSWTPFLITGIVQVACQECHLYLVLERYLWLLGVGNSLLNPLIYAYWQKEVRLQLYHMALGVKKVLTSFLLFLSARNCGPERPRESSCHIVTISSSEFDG
Of the large screens only hits and unclear results are named; the others gave an inactive call (follow-up assays come after a bar, where shown).

O=C(NCc1cccc(C(F)(F)F)c1)c1cnc(NC2CCC(O)CC2)s1 (centres undefined)	GPR151 ag 5.1 | GPR151 conf act inactive | GPR119 counter inactive
O=C(NCCC1=CCCCC1)c1ccc(N2CC3CC(C2)c2cccc(=O)n2C3)c(NC(=O)c2c(F)cccc2F)c1 (centres undefined)	GPR151 ag 8.0 | GPR151 conf act inactive | GPR119 counter inactive
O=S(=O)(CCNc1ccccc1)Oc1ccc(Cl)cc1	none
CCOc1ccccc1CN1CCN(S(=O)(=O)c2ccccc2[N+](=O)[O-])CC1	GPR151 ag 5.7 | GPR151 conf act inactive | GPR119 counter inactive
O=C(O)CCCCCN1C(=O)C(O)=C(C(=O)/C=C/c2ccccc2)C1c1ccccc1 (centres undefined)	none
Cn1c(SCC(=O)Nc2ccc(F)cc2)nnc1-c1cccc(N)c1	none
CC(=O)c1ccc(C(C)(C)C)cc1NC(=O)c1ccc(Cl)cc1	none
COc1ccccc1CN1CCN(S(=O)(=O)c2ccccc2[N+](=O)[O-])CC1	none
Cc1ccc2onc(CC(=O)NC(C)C)c2c1	none
Cc1cccnc1NS(=O)(=O)c1ccc(CN2C(=O)c3cccnc3C2=O)cc1	GPR151 ag 6.0 | GPR151 conf act inactive | GPR119 counter inactive
COc1ccc(S(=O)(=O)NCC2CCCN(C(=O)CN3CCCC3=O)C2)cc1 (centres undefined)	none
CC1Cc2ccccc2N1S(=O)(=O)c1ccc(CN2C(=O)c3cccnc3C2=O)cc1 (centres undefined)	none
CN1C(C(=O)c2ccccc2)=C(N2CCCCC2)c2ccccc2S1(=O)=O	GPR151 ag 8.1 | GPR151 conf act inactive | GPR119 counter inactive
COc1ccc(NS(=O)(=O)c2cccc(C(=O)NN)c2)cc1	none
O=C(Cn1nnc(-c2ccccc2Cl)n1)Nc1ccccc1Cl	GPR151 ag 4.9 | GPR151 conf act inactive | GPR119 counter inactive
CSc1ncc(CN2CCN(CC(C)(C)C)C(CCO)C2)cn1 (centres undefined)	GPR151 ag 5.8 | GPR151 conf act inactive | GPR119 counter inactive
CS(=O)(=O)N(CC(=O)Nc1ccccc1Br)c1ccc(Cl)cc1	none
CC(C)CCNC(=O)C(C)n1c2ccccc2c2cnn(C)c(=O)c21 (centres undefined)	none
Cc1cc(Cl)c(OCCCN2CCNCC2)c(Br)c1	none
CCOC(=O)c1ccc(NC(=O)CNC(=O)c2ccccc2)cc1	GPR151 ag 15 | GPR151 conf act inactive | GPR119 counter inactive
CC(C)Oc1ccc(C2CC(=O)NC(=O)C2)cc1	GPR151 ag 6.7 | GPR151 conf act inactive | GPR119 counter inactive
CCCN(CCC)S(=O)(=O)c1c[nH]c(C(=O)OC)c1	none
CC(C)(C)C(=O)/C=C1\NCCN\C1=C/C(=O)C(C)(C)C	none
O=C(Cc1ccccc1)Nc1cc(Cl)ccc1Cl	none
CC(=O)c1ccc(C(=O)Nc2nc(-c3ccc(C)c(C)c3)cs2)cc1	none
CCCCc1ccc(OCC(=O)NNC(=O)c2cc3cc(Br)ccc3oc2=O)cc1	none
O=[N+]([O-])c1ccccc1S(=O)(=O)N1CCN(CC2CC=CCC2)CC1 (centres undefined)	none
CCC(=O)N(C)c1ccc(Oc2ccc(C)nn2)cc1	none
CCCOc1ccc2c3c(c(=O)oc2c1)CCC3	GPR151 ag 7.9 | GPR151 conf act inactive | GPR119 counter inactive
CS(=O)(=O)N(CC(=O)O)c1cc(C(F)(F)F)ccc1Cl	GPR151 ag 6.3 | GPR151 conf act inactive | GPR119 counter inactive
COC(=O)C1=C(C)NC(=O)C1(NC(=O)c1ccc(OC)c(OC)c1)C(F)(F)F (centres undefined)	GPR151 ag 13 | GPR151 conf act inactive | GPR119 counter inactive
NC(=O)CSc1nnc(Cc2ccccc2)n1-c1ccc(F)cc1	GPR151 ag 6.0 | GPR151 conf act inactive | GPR119 counter inactive
Cc1nn(C)c(C)c1-c1ncc(C(=O)Nc2ccccc2)s1	GPR151 ag 5.7 | GPR151 conf act inactive | GPR119 counter inactive
CC(=O)Nc1cnn(-c2ccc(C(=O)N(C)Cc3ccc(Oc4ccccc4)cc3)cc2)c1	GPR151 ag 8.4 | GPR151 conf act inactive | GPR119 counter inactive
O=C(Nc1ccon1)c1sc2cc(F)ccc2c1Cl	none
COCCn1nnnc1C(c1cc2cccc(C)c2[nH]c1=O)N1CCCCC1 (centres undefined)	GPR151 ag 5.2 | GPR151 conf act inactive | GPR119 counter inactive
CCCC(=O)Nc1c(CC)c(CCC)nc2ccccc12	none
CC(=O)c1nc2ccccc2n1S(=O)(=O)c1ccc(Cl)cc1	GPR151 ag 5.2 | GPR151 conf act inactive | GPR119 counter inactive
O=C(Cn1nnc(-c2ccccc2Cl)n1)Nc1ccccc1C(F)(F)F	none
O=C(NC(=S)Nc1ccc(-c2nc3ccccc3o2)cc1)c1cncc(Br)c1	GPR151 ag 6.1 | GPR151 conf act inactive | GPR119 counter inactive
O=C(NNC(=O)c1cc2ccccc2oc1=O)c1ccc([N+](=O)[O-])cc1	none
O=C(OCc1cc([N+](=O)[O-])ccc1Cl)c1ccc([N+](=O)[O-])cc1	none
Nc1ccccc1SC1CC(=O)N(Cc2ccccc2)C1=O (centres undefined)	GPR151 ag 7.1 | GPR151 conf act inactive | GPR119 counter inactive
CN(C)c1c2c(c(C#N)c3nc4ccccc4n13)CCC2	none
CCN(CC)CCNC(=O)CN1CC(=O)N2CCCC2C1=O (centres undefined)	GPR151 ag 5.9 | GPR151 conf act inactive | GPR119 counter inactive
CC(=O)C(Sc1nnc(Nc2ccc(C(C)C)cc2)s1)C(C)=O	GPR151 ag 6.0 | GPR151 conf act inactive | GPR119 counter inactive
COc1ccc(Cn2ccn(Cc3ccc(F)cc3)c(=O)c2=O)cc1	GPR151 ag 12.5 | GPR151 conf act inactive | GPR119 counter inactive
COc1ccc(CCNc2cc(-c3ccc(OC)nc3)ncn2)cc1	GPR151 ag 5.2 | GPR151 conf act inactive | GPR119 counter inactive
CCCCC(C(=O)OC)N1C(=O)c2cc(Cl)c(Cl)cc2C1=O (centres undefined)	GPR151 ag 7.6 | GPR151 conf act inactive | GPR119 counter inactive
NS(=O)(=O)c1ccc(NC(=O)NC2CC(=O)N(c3ccc(Cl)cc3)C2)cc1 (centres undefined)	none
COc1ccc(NCCC(=O)c2ccc([N+](=O)[O-])cc2)c(OC)c1	GPR151 ag 5.2 | GPR151 conf act inactive | GPR119 counter inactive
COc1ccc(CNC(=O)C2CC(=O)N(c3ccc(F)cc3)C2)cc1 (centres undefined)	none
CC(=O)c1ccc(N2C(=O)C3C(C2=O)C2(CO)C=CC3(C)O2)cc1 (centres undefined)	GPR151 ag 5.5 | GPR151 conf act inactive | GPR119 counter inactive
O=C(NCCSCc1ccccc1Cl)c1ccc(CN2CCc3ccccc3C2)cc1	none
